USP17 block: blocks human USP17 ubiquitin-rhodamine cleavage; actives 6.5% (n = 47,000); purified USP17, Ub-rhodamine cleavage fluorescence, 3 h; inhibition, % at 50 µM; AID 1645855
Target sequence (A8MUK1 whole entry, looked up): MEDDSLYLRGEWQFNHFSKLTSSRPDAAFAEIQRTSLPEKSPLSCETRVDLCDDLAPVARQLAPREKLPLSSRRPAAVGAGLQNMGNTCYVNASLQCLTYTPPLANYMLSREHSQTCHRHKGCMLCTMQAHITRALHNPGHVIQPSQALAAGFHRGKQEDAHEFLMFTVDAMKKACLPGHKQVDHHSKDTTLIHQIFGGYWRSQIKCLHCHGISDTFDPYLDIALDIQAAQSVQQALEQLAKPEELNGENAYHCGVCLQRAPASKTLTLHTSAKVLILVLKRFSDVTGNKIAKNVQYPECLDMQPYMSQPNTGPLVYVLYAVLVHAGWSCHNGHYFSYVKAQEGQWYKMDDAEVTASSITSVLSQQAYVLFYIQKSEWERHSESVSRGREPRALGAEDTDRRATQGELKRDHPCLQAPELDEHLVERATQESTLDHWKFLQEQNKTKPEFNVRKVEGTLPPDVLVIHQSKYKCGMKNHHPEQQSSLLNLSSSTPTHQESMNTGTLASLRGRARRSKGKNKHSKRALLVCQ
USP10 block: human USP10 deubiquitinase inhibition; purified USP10, Ub-rhodamine fluorescence, 60 min; actives 1.1% (n = 47,000); AID 1645856; Q14694; inhibition, % at 20 µM
USP8 inh: human USP8 deubiquitinase inhibition | P40818 | purified USP8, Ub-rhodamine cleavage fluorescence, 30 min | inhibition, % at 20 µM | actives 4.2% (n = 47,000) | AID 1645853
USP30 inh: blocks human USP30 ubiquitin-rhodamine cleavage. actives 5.3% (n = 47,000). inhibition, % at 25 µM. AID 1645860. purified USP30, Ub-rhodamine cleavage fluorescence. Q70CQ3
USP28 block: human USP28 deubiquitinase inhibition | Q96RU2 | purified USP28, Ub-rhodamine cleavage fluorescence, 30 min | inhibition, % at 25 µM | actives 3% (n = 47,000) | AID 1645857
Each line names hits and unclear results; the compound was inactive in the other large screens. A selection: hits, their analogues and other compounds. The true share with any hit is near 13%. No stated cut-off is given here; in the data, active means inhibition above about 30%; inactive means the rest.

COc1ccc(C(=O)c2c[nH]c3ccccc3c2=O)cc1	USP17 block 32 (no result: USP30 inh, USP28 block)
CC(=O)c1cccc(NC(=O)COc2ncnc3sccc23)c1	USP8 inh 39.1
Cc1ccc(-n2ncc3c2ncn2nc(C(C)(C)C)nc32)cc1C	none
Cc1cccc(C(=O)NCc2nc3ccccc3n2Cc2ccccc2C)c1	USP17 block 59.2
O=S(=O)(Nc1cc(S(=O)(=O)N2CCCCC2)ccc1O)c1ccc2c(c1)OCCCO2	USP17 block 34, USP8 inh 83
CCn1cc(C(=O)NC(C)c2cccnc2)c(=O)c2ccc(C)nc21 (stereo not drawn)	none
Cc1cccc(OCCn2c(NC(=O)c3ccc(Cl)cc3)nc3ccccc32)c1	USP8 inh 65.8
CSc1nc(N2CCCC2)c2sccc2n1	USP17 block 40.3
O=C(c1cccnc1)N1CCC2(C1)c1ccccc1S(=O)(=O)N2CC1CC1 (stereo not drawn)	none
Cc1cccc(CNS(=O)(=O)c2c(-c3nnc(C)o3)c(C)n(C)c2C)c1	none
O=C(COc1ncnc2sccc12)Nc1ccc2c(c1)OCCO2	none
O=C(c1cn[nH]c1C1CCCN(Cc2ccnc3ccccc23)C1)N1CCOCC1 (stereo not drawn)	none
C[C@@H]1/C=C/CC/C=C/C(=O)[C@H](C)[C@@H]2CC[C@@H](C)[C@@](O)(O2)C(=O)C(=O)N2CCCC[C@H]2C(=O)O[C@H]([C@H](C)C[C@@H]2CC[C@@H](O)[C@H](O)C2)CC1	USP17 block 82, USP30 inh 93, USP28 block 97
CC(C)(C)c1cc(C(=O)NC2CCCC2)nc2ccnn12	USP17 block 31.2, USP30 inh 31.0
O=C1COc2ccc(C(=O)COC(=O)C3(c4ccc(F)cc4)CCCC3)cc2N1	none
COc1ccc(NC(=O)COc2cccc(-c3noc(-c4ccco4)n3)c2)cc1	none
O=C(NCCc1ccccc1)c1nc(-c2ccc3cc[nH]c3c2)no1	USP17 block 48
COC[C@H]1CCCN1C(=O)CC[C@H]1CNC(=O)[C@@H]2[C@@H](CCN2C2CCCCC2)N1C	none
O=C(Nc1cccc(Br)c1)c1cc(-c2cccnc2)n[nH]1	USP10 block 37, USP8 inh 98, USP30 inh 71, USP28 block 43
O=C(Nc1ccc2c(c1)OCCCO2)c1cc(S(=O)(=O)N2CCCCC2)ccc1N1CCCC1	USP17 block 68, USP30 inh 78
COc1ccccc1C(=O)NCc1nc2ccccc2n1Cc1cc(C)ccc1C	USP17 block 67.1, USP30 inh 70.6
COc1ccc(/C=C(/C#N)c2c[nH]c3ccccc23)cc1	none
COC(=O)CNC(=O)c1cnc(Nc2ccccc2OC)c2ccccc12	USP17 block 31
COc1cc(OC)cc(C(=O)NCc2[nH]nc3ccccc23)c1	USP28 block 31
COC[C@H]1CCCN1C(=O)CC[C@H]1CNC(=O)[C@@H]2[C@@H](CCN2C2CCOCC2)N1C	USP8 inh 40.2, USP28 block 30.8
Cc1cccc(C(=O)N2CCOCC(Cc3ccc4nccn4n3)C2)n1 (stereo not drawn)	none
COCCn1cnc2c1c(=O)n(CC(=O)NCCc1ccc(Cl)cc1)c(=O)n2Cc1ccccc1	none
COc1ccc(CCNC(=O)Cn2c(=O)c3sccc3n(Cc3ccccc3C#N)c2=O)cc1OC	none
COc1cccc(CN(C)C(=O)CC(c2ccccc2)c2ccccc2)c1	USP30 inh 40.9 (no result: USP17 block)
Cc1nn(-c2ccc(F)cc2)c2c1C(C(=O)c1ccc3c(c1)OCO3)CC(=O)N2 (stereo not drawn)	none
Cc1ccc(NC(=O)Nc2ccccc2)c(=O)n1CC(=O)N1CCCC1	none
Cc1cc(C2CN(C(=O)Cn3nnc4ccccc43)CCO2)ccn1 (stereo not drawn)	none
CCCn1c(NC(=O)Cc2coc3cc(OC)ccc23)nc2ccccc21	USP8 inh 60.9
O=C(NCc1ccc(F)cc1)C1CCCN(S(=O)(=O)N2CCCCCC2)C1 (stereo not drawn)	none
COc1ccccc1Nc1ncc(C(=O)NCCc2ccc(Cl)cc2)c2ccccc12	USP17 block 81, USP8 inh 37
CNC(=O)N1CCCC1c1nnc(C(=O)Nc2ccc(F)c(F)c2)s1 (stereo not drawn)	none
COCCCN(C(=O)c1ccncc1)c1nc(-c2ccccc2)cs1	none
CC1CCCN(CC2CCN(S(=O)(=O)c3ccc(C#N)cc3)CC2)C1 (stereo not drawn)	none
COCCCN1CCn2c(nc3cc(C(=O)NC4CCCCC4)ccc32)C1	none
Cc1ccc2c(COC(=O)c3ccc4ccccc4c3)cc(=O)oc2c1	none
O=C(NCCc1nc2ccccc2n1Cc1ccccc1F)c1ccc(Cl)cc1	USP10 block 30.4
CCOC(=O)c1cnn(-c2ccc(C(=O)Nc3ccc(C)c(Cl)c3)cc2)c1N	USP17 block 62
O=C(Nc1cccc(C(F)(F)F)c1)c1nn(C2CCS(=O)(=O)C2)c2c1CCCC2 (stereo not drawn)	USP30 inh 31
Cc1nnc(-c2ccc3ccn(CC(=O)N4CCN(c5ccccc5)CC4)c3c2)o1	USP17 block 93.2, USP10 block 47.3, USP8 inh 96.4, USP30 inh 49.9
N#Cc1cccc(NC(=O)N2CCC(CCOc3ccccc3)CC2)c1	USP30 inh 32.9
O=C(COc1coc(CN2CCc3ccccc3C2)cc1=O)Nc1ccccc1F	none
O=C(Cn1c(=O)c2sccc2n(Cc2ccc([N+](=O)[O-])cc2)c1=O)NCCc1ccccc1	USP10 block 38, USP30 inh 50
O=C(Oc1ccccc1)C1CCN(S(=O)(=O)c2ccc3c(c2)OCCCO3)CC1	none
Cc1ccc(CN2CCCC(n3c(=O)n(C)c4cncnc43)C2)o1 (stereo not drawn)	none
Cc1cccc(S(=O)(=O)N2CCc3nc4ccccc4n3CC2)c1	USP17 block 84.1
COc1ccc(C(=O)C2CC(=O)Nc3c2c(C)nn3-c2ccc(Br)cc2)cc1 (stereo not drawn)	USP17 block 58.4, USP8 inh 30.1
COc1ccc(C(=O)N[C@@H]2C(=O)Nc3c(c(C)nn3C)[C@H]2c2ccc(C(C)C)cc2)cc1OC	none
O=C(COc1coc(CN2CCc3ccccc3C2)cc1=O)Nc1cccc(F)c1	USP8 inh 30
Cc1ccc(-n2nc(C)c3c2NC(=O)CC3C(=O)c2ccc(O)cc2)cc1C (stereo not drawn)	none
CN(Cc1cc(=O)n2ccsc2n1)c1ccccc1	USP8 inh 35
COc1cc(O)c2c(=O)c(-c3ccc(O)cc3)coc2c1	USP17 block 73.2, USP8 inh 34.9, USP28 block 30.0
COc1cc2[nH]c(=O)n(Cc3ccc(C(=O)N4CCN(C5CCCCC5)CC4)cc3)c(=O)c2cc1OC	USP30 inh 33
Cc1ccc2nc(SCC(=O)NCc3ccccc3)nc(=O)n2c1	none
Cc1oc(-c2ccccc2)nc1CN(C)S(=O)(=O)c1ccc(F)cc1	none
COc1ccc(N2CCn3c(SCC(=O)Nc4cccc(F)c4)nnc32)cc1	USP17 block 37, USP8 inh 31, USP30 inh 34
Cc1ccc2c(=O)c(C(=O)N3CCC(C)CC3)cn(CC(N)=O)c2n1	none
COc1ccc(NC(=O)C(C)n2c(=O)cc(-c3ccccc3)c3c(C)nn(C)c32)cc1OC (stereo not drawn)	USP30 inh 31
CCN(C(=O)c1cc2c(Cl)nc3ccccc3c2s1)c1ccccc1F	USP30 inh 71.2
Cc1ccc(CN2CC[C@@H]3[C@H](CC2)N(S(C)(=O)=O)CCS3(=O)=O)cc1	none
N#Cc1ccccc1Cn1c(=O)n(Cc2ccco2)c(=O)c2ccccc21	USP17 block 54, USP30 inh 33, USP28 block 38
COc1ccccc1CCNC(=O)c1cccc(N2C(=O)CCS2(=O)=O)c1	none

From PubChem
